The supplement of paper PMC6555819

tested on: VDR:RXRa (NR concentration 270 nM, RXRa partner concentration 90 nM); assay: PBM binding z-score (relative to random genomic background probes); higher = stronger binding; sequences stand for … in GC…GCGATTGACAGCGTAGAATGAAGG
Protocol: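 Protein-binding microarray (Agilent 4x180K custom design, double-stranded 60-nt probes: 5' GC cap, 34-nt variable region, 24-nt constant primer region; full probe sequence given). Purified or IVT nuclear receptor:RXRα heterodimers (3:1 NR:RXRα, mostly 270:90 nM) or homodimers were incubated for 1 h in PBS with 2% milk and no ligand, then detected with Alexa488 antibodies. Fluorescence from o1-orientation probes (~5 replicates averaged) was converted to z-scores against 500 random hg19 background probes. Variable regions are seed direct-repeat (DR0–DR5) sites, all their single-nucleotide variants and half-site ablations.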

**Q.** How did the PBM binding z-score turn out when CCTACTGGGCCAAAAAGGTCTTTGATGCCGATAA was run?
**A.** -0.154

**Q.** For TCTGCGAGGTCAACGATGGTCAGCTAATCTGCTA, which PBM binding z-score is on record?
**A.** 5.38

**Q.** Which PBM binding z-score does the source give for CAAACTAGGTCAAGAGGTCTAAGTCCGCTTCCCG here?
**A.** 3.91

**Q.** With GCTGCTAGTTCAGGTTGGTCAGCTAACGGGTACG as the sequence, how does the PBM binding z-score read?
**A.** 0.0828

**Q.** ATACCAAGGTGATTGTGAGGTCGTTGATACTAAC was tested. Which PBM binding z-score did it give?
**A.** 3.53

**Q.** ATATGTAGGTTACATCCGGGTCACTCAGGCTATG was tested. Which PBM binding z-score did it give?
**A.** 3.71

**Q.** How did the PBM binding z-score turn out when AGTCAAAGTTCACTAGGTAACGTATGATTCAGCT was run?
**A.** 3.93

**Q.** With TGTTGTAGATCAGCAGGTTAAGAAAGCTGGCCAA as the sequence, how does the PBM binding z-score read?
**A.** -0.372

**Q.** Which PBM binding z-score does the source give for CCATACGGGTCACTGACAGGTTATAGCATTTGGA here?
**A.** 3.74

**Q.** How did the PBM binding z-score turn out when AGAATGACGTTACCAAAGATCAGGGAAACGCTTG was run?
**A.** -0.434

**Q.** CCTTACGGGTCACTCCAGGTTATAGCGTCGGAGT was tested. Which PBM binding z-score did it give?
**A.** 4.14

**Q.** TCTTGTAGATCAAAGATTAAGAAAGCCGAAGCCT was tested. Which PBM binding z-score did it give?
**A.** 0.389

**Q.** CAGCCTAGGTCAGGGCCAGTACAGGAGGAACGTT was tested. Which PBM binding z-score did it give?
**A.** 0.635

**Q.** GCAGACAGGCGAAACGCAGGTAACTCAGGGTGGC was tested. Which PBM binding z-score did it give?
**A.** -0.853

**Q.** For GCTTGTAGATCAAGGTTAAGGAAGACTAAGCTAA, which PBM binding z-score is on record?
**A.** 0.00298

**Q.** For TCTATCAGTTGAAGGGCAACCGACGAGTCCGTTT, which PBM binding z-score is on record?
**A.** 1.07

**Q.** How did the PBM binding z-score turn out when TAGCCTAGGTCATTGGGCCAGTACAGTACGCATC was run?
**A.** 2.19

**Q.** How did the PBM binding z-score turn out when GCGACTGGGGCAAAGCAGGTTCCCATAAGGTTGG was run?
**A.** -0.543

**Q.** How did the PBM binding z-score turn out when AGTCAAAGTTCACTTGGTAACGTAAGATTCAGCT was run?
**A.** 4.07

**Q.** With CCGACTGGGGCATAAGGTTACCATTAGCCAGCCC as the sequence, how does the PBM binding z-score read?
**A.** -0.0219

**Q.** GGAACGAGGGCTAAGTTGATAGCATCTGTCGACG was tested. Which PBM binding z-score did it give?
**A.** -0.701

**Q.** For CGAACTAGGTCAGAACAGGACAGTGAAGGATGAT, which PBM binding z-score is on record?
**A.** 0.634

**Q.** For CATCCAAGGTCAATGCTAGGTCAGTGAAAGCATT, which PBM binding z-score is on record?
**A.** 4.82

**Q.** How did the PBM binding z-score turn out when ATATGTACGTTAGCTGGGGTCATTCAGACTAGGC was run?
**A.** 5.16

**Q.** CCTAGTAGGCCAATCTGGGTCACTCAAGGCTTGA was tested. Which PBM binding z-score did it give?
**A.** 0.875

**Q.** Which PBM binding z-score does the source give for AATACAGGTTCACTAGGCCAGAGTAGGTACGAAT here?
**A.** 3.2

**Q.** Which PBM binding z-score does the source give for CCAGACAGGTGAGAAGGTATCTCAGCCTCGATTA here?
**A.** -0.224

**Q.** How did the PBM binding z-score turn out when GATACAGGGTCAGCAAGAGGCCAGAGTATGGAAA was run?
**A.** 3.43

**Q.** CCGACTGTGGCAAGGTTACCATAACGCACAGCCA was tested. Which PBM binding z-score did it give?
**A.** 0.0735

**Q.** AGAACGAGGGCACGCTGAGTTGTTAGCAGAGTAG was tested. Which PBM binding z-score did it give?
**A.** 1.6

**Q.** CCTAGCAGGCCCATCTGGGTCACTCAAGGCTTGA was tested. Which PBM binding z-score did it give?
**A.** -0.0613

**Q.** How did the PBM binding z-score turn out when TCTTGTAGATCAGCAGGTTAAAAAAGCTGGCCAA was run?
**A.** 0.495

**Q.** For TCTTGTAGATCAATAGAGTTTAAGAAAGTGCGCT, which PBM binding z-score is on record?
**A.** 1.23

**Q.** With CAAACTAGGTCACCGGAAGGTCAAAATCCGCATG as the sequence, how does the PBM binding z-score read?
**A.** 5.69

**Q.** Which PBM binding z-score does the source give for TCTTGTAGACCAGCAGGTTAAGAAAGCTGGCCAA here?
**A.** 0.209

**Q.** TCATATAGGTAAATGCTATGTGAAAGTCCGATCT was tested. Which PBM binding z-score did it give?
**A.** 0.852

**Q.** ATCTCGAGGTAACAAGTTCAGTGAAAGAGAGGAC was tested. Which PBM binding z-score did it give?
**A.** 2.63

**Q.** For GGAACGAGGGCATTCGAGTTAATAGCATGGCGAT, which PBM binding z-score is on record?
**A.** 2.35

**Q.** For CGACCTAGGTCAAGGACAGTGAATCTCCGCACGC, which PBM binding z-score is on record?
**A.** 1.96

**Q.** Which PBM binding z-score does the source give for TCTTGTCGATCAAGCAGGTTAAGAAAGCCTGAGT here?
**A.** 0.107
